Screening data (PubChem)
eIF4H inh: inhibitors of RNA binding by human eIF4H; inhibition, % at 35 µM; eIF4H fluorescence polarization binding assay; 290,000 compounds, 0.94% hits; Q15056; AID 2012;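 note: calls also rest on retests at 20 µM and on dose response follow-up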
AI-2 QS modul: modulates the Vibrio harveyi AI-2 quorum sensing system. Vibrio harveyi JMH597 AI-2 luminescence/OD600 ratio, 9 h; hits give low values; strain lacks LuxN and CqsS sensors; 0 = neutral-control median. activity change, % at 7.5 µM. 300,000 compounds, 0.4% hits; in the data active = activity change below about -75%, passing the limit was not always enough; inconclusive = no clear call, values can overlap the other calls;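 note: luminescence divided by OD600 gain over 9 h not by final OD600 alone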
PABP polyA inh: PABP-poly(A) binding inhibition. P11940. PABP-poly(A) RNA binding, fluorescence polarization. calls only at 35 µM. 290,000 compounds, 1% hits. AID 2014;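 note: calls also rest on retests at 20 µM and on dose response follow-up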
ABCB6 inh 2: blocks the human ABCB6 transporter | Q9NP58 | K562-ABCB6 porphyrin accumulation, flow cytometry, 1 h; hits give low values | fluorescence ratio to DMSO, % at 10 µM | 360,000 compounds, 0.19% hits | AID 602162;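 active = fluorescence ratio to DMSO below 75%, the collection mean minus 3 SD; inconclusive = too few cells collected in the well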;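 note: signal is porphyrin accumulated inside mitochondria; 100% equals median channel fluorescence of DMSO control wells; lower ratio means ABCB6 inhibition with less porphyrin fluorescence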
PHOSPHO1 block: PHOSPHO1 (human) inhibition; inhibition, % at 13.3 µM; 290,000 compounds, 1.1% hits; recombinant PHOSPHO1, absorbance phosphatase assay; in the data active = inhibition above about 60%
PABP1 MLLE inh: inhibitors of microRNA-mediated deadenylation, human PABP1 MLLE binding; GST-MLLE / FITC-PAM2 fluorescence polarization; inhibition, % at 20 µM; 360,000 compounds, 0.36% hits; AID 588489; in the data active = inhibition above about 35%, passing the limit was not always enough;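 note: plate controls were DMSO wells with GST-MLLE for no effect and wells lacking GST-MLLE protein for full effect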
* hit, by the source's call; i = inactive; ? = inconclusive; · = no result shown; + = active, no number. An excerpt weighted towards active compounds, which were near 2.6% of everything screened. Unless noted, the rule behind the calls is not given here.

SMILES	eIF4H inh	AI-2 QS modul	PABP polyA inh	ABCB6 inh 2	PHOSPHO1 block	PABP1 MLLE inh
CCN(CC)CCN1CCN(c2cnc(C)cn2)CC1	·	·	·	107	·	-1
CCOC(=O)c1ccc(NC(=O)c2ncn3c2C(=O)NC[C@@H]3C)cc1	·	·	·	98	·	4
Cc1ccc(NC(=O)CSc2cn[nH]n2)cc1	-5	-4	i	99	24	6
O=C(NC1CCCCC1)C1c2ccccc2OCC(=O)N1Cc1ccccc1 (centres undefined)	·	·	·	99	·	·
Cc1ccc(-c2nnc(SCC(=O)CC(=O)Nc3ccccc3)n2C)cc1	-3	15	i	87	-8	-5
Cc1cscc1-c1ccc(C(=O)Nc2c(C)cccc2C)o1	·	·	·	93	·	-79
CCc1nc(CN2CCCC(C(=O)c3ccc4c5c(cccc35)CC4)C2)c(C)[nH]1 (centres undefined)	-7	29	i	97	60*	6
O=C(NC1CCCCC1)OC1CC2CC1[C@H]1CCCCN1C2=O (some centres undefined)	·	·	·	105	·	·
CC1(C(=O)NCc2cccnc2)CCN1C(=O)c1cccc(F)c1 (centres undefined)	·	·	·	101	·	1
CN1CCc2c(sc3c2C(=O)NC(c2ccccc2)N3)C1 (centres undefined)	63*	8	+	103	13	-48
CCOC(=O)/C(C#N)=C\c1ccc(N2CCN(C)CC2)cc1	-8	16	i	100	18	-33
O=S(=O)(NC(=S)c1ccccc1)c1ccc(Cl)cc1	-4	27	i	95	15	23
Cc1ccc(OCc2n[nH]c(=S)n2N)cc1C	1	13	i	100	-5	-96
CCc1ccccc1NC(=O)CCS(=O)(=O)c1ccc(OC)cc1	54*	31	i	96	-3	16
O=C(c1ccc2c3c(cccc13)CC2)C1CCCN(Cc2ccncc2)C1 (centres undefined)	-8	36	i	89	13	7
S=c1[nH]nc(COc2ccc(Cl)cc2)o1	4	13	i	103	103*	-83
CCOC1CCCc2oc(-c3ccsc3)c(-c3cnc(OC)nc3)c21 (centres undefined)	·	·	·	97	·	·
CCC(C)(C)n1nnnc1CN(Cc1ccco1)Cc1cc2cc3c(cc2[nH]c1=O)OCO3	-3	18	i	102	14	40*
CSc1ccc(CN2CCC2(C)C(=O)NC2CCc3ccccc32)cc1 (centres undefined)	·	·	·	101	·	-7
CN(Cc1ccccc1)C(=O)c1csc([C@@H]2O[C@H](CO)[C@H](O)[C@H](O)[C@H]2O)n1	·	·	·	99	·	6
Cc1ccc(NC(=O)CN2C(=O)S/C(=C/c3ccc(-c4cc(C(=O)O)ccc4C)o3)C2=O)cc1C	38	20	+	88	49	-4
CC1(c2nnnn2-c2ccc3c(c2)OCCO3)CCC(=O)N1CCc1c[nH]c2ccccc12 (centres undefined)	·	·	·	102	·	·
CCN=C1S/C(=C/c2ccc(-c3ccc(Cl)cc3C(=O)O)o2)C(=O)N1CC	30	30	i	71*	11	-17
Cn1c(=O)c2c(-c3ccccc3)n(-c3ccc(N)cc3)cc2n(C)c1=O	·	·	·	98	·	57*
N#CC(C#N)=Cc1cccn1-c1ccc(C(=O)O)cc1	87*	20	i	102	8	0
SMILES	eIF4H inh	AI-2 QS modul	PABP polyA inh	ABCB6 inh 2	PHOSPHO1 block	PABP1 MLLE inh
CCSc1nc(=S)n(-c2ccccc2)c(C)c1C(C)=O	2	-1	i	98	4	43*
Cc1ccc(/C=C2/SC(=O)NC2=S)o1	?	·	i	107	68*	126
O=C(NC(=S)Nc1ccccc1Cl)c1cncc(Br)c1	1	9	i	100	-39	43*
CC(C)(C)c1ccc(CC(=O)N2CCC2(C)C(=O)NS(=O)(=O)c2ccc(F)cc2F)cc1 (centres undefined)	·	·	·	99	·	11
O=C(CCc1cn2ccccc2n1)NC1CCCc2c1cnn2-c1ccccc1F (centres undefined)	·	6	·	106	75*	-5
CC(=O)Nc1nnc(SCC(=O)NCC2CCCO2)s1 (centres undefined)	3	11	i	95	86*	-60
CC(C)(C)c1ccc(CC(=O)N2CCC2(C)C(=O)NCc2cccs2)cc1 (centres undefined)	·	·	·	96	·	-14
Clc1ccccc1-c1nn2c(Cn3cnc4ccccc43)nnc2s1	2	5	i	138	84*	25
CC1(C)CC(=O)C(C(c2ccc3c(c2)OCO3)C2C(=O)CC(C)(C)CC2=O)C(=O)C1	·	·	·	93	·	19
CC1(C)CC(=O)C/C(=N\NC(=O)Cc2ccccc2)C1	+	6	+	97	26	-4
Cc1ccc(NC(=O)CN2C(=O)NC3(CCc4ccccc43)C2=O)cc1Cl (centres undefined)	-7	-90*	i	92	3	-1
CCC(=O)N1CCCC1(C)C(=O)Nc1ccc2scnc2c1 (centres undefined)	·	·	·	94	·	19
C[C@@H]1CN([C@@H](C)CO)S(=O)(=O)c2ccc(-c3ccc(C#N)cc3)cc2O[C@@H]1CN(C)Cc1ccccn1	·	·	·	99	·	-3
O=C(CSc1nc2ccccc2[nH]1)N1CCCCC1	3	7	i	97	12	-54
S=c1[nH]nc(-c2ccncc2)n1Cc1ccco1	2	29	i	99	-14	-12
COc1cccc(CN2CCNC(=O)C2CC(=O)N(C)C2CCOCC2)c1OC (centres undefined)	3	27	i	103	66*	4
O=C(NCCN1CCC(n2c(=O)[nH]c3ccccc32)CC1)c1cccc(Cl)c1	·	·	·	87	·	·
CCNC(=O)C1(C)CCN(C(=O)c2cccc(Cl)c2)C1 (centres undefined)	·	·	·	98	·	5
CC(C)(C)c1ccc(C(=O)NCc2nnc(SCC(=O)NCc3ccco3)o2)cc1	52*	12	i	100	34	-25
O=C(/C=C/c1ccco1)OCc1nnc(-c2ccc(Cl)cc2)o1	57*	9	+	100	36	-5
O=[N+]([O-])C1C(c2ccccc2)C12c1ccccc1-c1ccccc12 (centres undefined)	·	·	·	101	·	16
COc1cc(/C=C2\SC(=O)N(CCNC(=O)c3sc4cc(F)ccc4c3Cl)C2=O)cc(OC)c1OC	10	14	i	73*	24	-23
O=C(N/N=C/c1ccc([N+](=O)[O-])o1)C(=O)Nc1ccc(C(=O)O)cc1	83*	20	+	93	-1	5
Cc1ccoc1C(=O)NCc1occc1C(=O)O	74*	20	i	105	-15	19
CN(C)c1ccc(/C=C/c2cc[n+](C)cc2)cc1	93	46	i	i	102*	-154
Cc1ccc2cc(CN(CCN3CCOCC3)Cc3nnnn3Cc3ccco3)c(=O)[nH]c2c1C	86*	0	+	114	5	-17
O[C@H]1C[C@H](c2ccccc2)N(Cc2cccs2)C[C@@H]1n1cc(-c2ccc(F)cc2)nn1	·	·	·	99	·	-6
